The source made the active and inactive calls.
Test: yeast growth modulation, basal conditions, primary screen, YJM789 clinical isolate, OD600, 24 h (AID 1089);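 note: growth of clinical yeast isolate S. cerevisiae YJM 789 seeded 1000 cells per well; test concentration not given here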
Conditions: S. cerevisiae YJM789 growth, higher = more signal, called active from +8 up or from −8 down

z-score, inactive:
CO[C@@H]1COC(=O)CC=C[C@@H](C)[C@H](OC)COC(=O)CC=C[C@H]1C -0.131, O=C1O[C@H](c2ccccc2)[C@H](c2ccccc2)N2[C@H]1[C@@H](C(=O)Nc1nc3ccccc3s1)[C@]1(C(=O)Nc3ccc(C#CC4(O)CCCCCC4)cc31)[C@H]2c1ccc(O)cc1 -0.0416, O=C1O[C@@H](c2ccccc2)[C@@H](c2ccccc2)N2[C@@H](c3ccccc3OCCO)[C@]3(C(=O)Nc4ccc(C#CC5=CCCCC5)cc43)[C@@H](C(=O)O)[C@H]12 2.48, O=C1O[C@@H](c2ccccc2)[C@@H](c2ccccc2)N2[C@@H](c3ccc(O)cc3)[C@]3(C(=O)Nc4ccccc43)[C@@H](C(=O)N3CCN(c4ncccn4)CC3)[C@H]12 0.2, C[N+](C)(C)CCCCNC(=O)[C@@H]1C[C@@H]2C(=O)N3CCC[C@H]3C(=O)N2[C@@H]1c1cccc(OCCO)c1 -1.09, C=CC[C@@]1(C(=O)N2CCOCC2)N=C(c2ccc(OCCCO)cc2)O[C@@H]1c1ccccc1 0.509, CCC#CCN(Cc1ccccc1Br)[C@H](/C=C/c1ccccc1)[C@@H](O)Cc1ccccc1 0.629, O=C(NCc1ccccc1)c1ccc(Br)cc1[N+](=O)[O-] -1.19, CC(C)N1CC=CC23O[C@@H]4/C=C\CCCOC(=O)C4[C@H]2C(=O)N(CCCCCO)[C@@H]3C1=O (stereo partly specified) -0.927, O=C1OCC=C[C@H]2OC34C=CCN(Cc5ccccc5)C(=O)[C@H]3N(CCO)C(=O)[C@@H]4[C@@H]12 (stereo partly specified) -0.308, O=C1O[C@H](c2ccccc2)[C@H](c2ccccc2)N2[C@H]1[C@@H](C(=O)NC[C@H](O)c1ccccc1)[C@]1(C(=O)Nc3ccc(C#CC4=CCCCC4)cc31)[C@H]2c1ccc(OCCO)cc1 2.99, COc1ccc(-c2ccccc2[C@@H]2N[C@H](C(=O)O)CC[C@H]2C)cc1 -0.306, CCOC(=O)C[C@H]1[C@H](OC(=O)c2cc3ccccc3oc2=O)[C@@H](NC(=O)C2CCCCC2)c2cc(OCCCO)ccc2N1C(=O)c1ccc2ccccc2n1 0.152, NC(=O)NCC#Cc1ccc2c(c1)[C@]1(C(=O)N2)[C@H](C(=O)N2CCCCCCC2)[C@H]2C(=O)O[C@H](c3ccccc3)[C@H](c3ccccc3)N2[C@@H]1c1ccccc1OCCO 0.305, Cc1ccc(N2C(=O)c3ccccc3[C@@H](C(=O)NCc3ccccc3)[C@@H]2c2ccc(CO)cc2)nc1 0.938, COC(=O)C(CC#Cc1ccc2c(c1)[C@]1(C(=O)N2)[C@H](C(=O)N2CCCCCCC2)[C@H]2C(=O)O[C@H](c3ccccc3)[C@H](c3ccccc3)N2[C@@H]1c1ccc(O)cc1)C(=O)OC -0.428, COc1ccc([Si](C)(C)[C@@H]2[C@@H](CCO)O[C@]3(C(=O)N(Cc4ccc(NC(=O)[C@H](C)O)cc4)c4ccccc43)[C@H]2C)cc1 3.17, C=CCNC(=O)[C@@H]1[C@H]2C(=O)O[C@H](c3ccccc3)[C@H](c3ccccc3)N2[C@H](c2ccc(OCCO)cc2)[C@@]12C(=O)N(C(=O)OCCOC)c1ccc(C#CC3(O)CCCCCC3)cc12 -1.05, CC1CC/C=C\[C@H]2OC34C=CCN(Cn5nnc6ccccc65)C(=O)[C@H]3N(C(C)CO)C(=O)[C@@H]4C2C(=O)O1 (stereo partly specified) 0.799, COc1ccc([Si](C)(C)[C@H]2[C@H](CC(=O)N(CCO)Cc3ccccc3)O[C@@]3(C(=O)N(C)c4ccccc43)[C@@H]2C)cc1 -1.98, CO[C@H]1COC(=O)[C@H](CCSC)NC(=O)CC=C[C@@H](C)COC(=O)[C@@H](OCc2ccccc2)C=C[C@@H]1C 0.891, C=CCOC(=O)[C@@H]1[C@H]2C(=O)O[C@H](c3ccccc3)[C@H](c3ccccc3)N2[C@H](c2ccc(OCCOC(=O)[C@H]3C[C@H]4C(=O)N[C@@H](CCCCNC(C)=O)C(=O)N4[C@H]3c3ccc(O)cc3)cc2)[C@@]12C(=O)Nc1ccc(I)cc12 1.38, O=[N+]([O-])c1ccc(C[n+]2ccc3ccc(O)cc3c2)o1 -0.0384, COCCOC(=O)N1C(=O)[C@@]2(c3cc(C#CC4=CCCCC4)ccc31)[C@H](C(=O)NC[C@H](O)c1ccccc1)[C@H]1C(=O)O[C@H](c3ccccc3)[C@H](c3ccccc3)N1[C@@H]2c1ccccc1OCCO 2.24, CCOC(=O)C1=CC[C@@H](c2ccc(-c3ccc(OCc4ccccc4)cc3)c(OC)c2)N(S(=O)(=O)c2ccc(C)cc2)[C@H]1c1ccccc1 -0.534, COC(=O)[C@@]1(Cc2ccc(OC)cc2)[C@H]2c3cc(C(=O)N(C)C)n(Cc4ccc(C)c(F)c4F)c3C[C@H]2CN1C(=O)c1ccccc1 1.14, CCCC=C(CCC)[C@@H](NS(=O)(=O)c1ccc(-c2ccccc2)cc1)c1ccc(C(=O)OC)cc1 0.282, CCOC(=O)[C@H]1C/C=C/C[C@H](C(=O)OCC)C(=O)O[C@H]2[C@@H](OC)O[C@H](CO)[C@@H](OC(=O)Nc3ccc(Br)cc3)[C@@H]2OC1=O 0.343, C=C[C@H](OC)[C@@H](OC(=O)Nc1ccc(SC)cc1)c1ccc(O)c(F)c1 -1.83, COCCOC(=O)N1C(=O)[C@@]2(c3cc(C#CCNC(N)=O)ccc31)[C@H](c1ccc(OCCO)cc1)N1[C@H](c3ccccc3)[C@H](c3ccccc3)OC(=O)[C@H]1[C@@H]2C(=O)N1CCCCCCC1 1.64, CN(C)c1ccc(C(O)C2C=CC3C(=O)NC(=O)C3N2Nc2ccc(Cl)cc2Cl)cc1 (stereo unspecified) -0.298, COCCOC(=O)N1C(=O)[C@@]2(c3cc(C#CCC(C(=O)OC)C(=O)OC)ccc31)[C@H](C(=O)N1CCN(c3ncccn3)CC1)[C@H]1C(=O)O[C@H](c3ccccc3)[C@H](c3ccccc3)N1[C@@H]2c1ccc(O)cc1 -0.256, COCCOC(=O)N1C(=O)[C@@]2(c3ccccc31)[C@H](C(=O)N1CCc3cc(OC)c(OC)cc3C1)[C@H]1C(=O)O[C@H](c3ccccc3)[C@H](c3ccccc3)N1[C@@H]2c1ccccc1OCCO 0.384, CC(C)=C1C(=O)C(c2ccccc2)=C2CN3C(=O)N(CCc4ccccc4)C(=O)[C@]3(Cc3ccccc3)[C@H]21 0.637, CO[C@H]1COC(=O)CC=C[C@H](C)COC(=O)[C@@H](OCc2ccccc2)C=C[C@@H]1C 0.0706, [N-]=[N+]=NCc1ccccc1C[C@@]1(C(=O)N2CCOCC2)N=C(c2ccc(OCCCO)cc2)O[C@@H]1c1ccccc1N=[N+]=[N-] -0.788

Source: PubChem BioAssay
